Measurements reported in ChEMBL document CHEMBL3988442, “University of Dundee, Small-Polar-MMV Screening Library” (2021).
For some of these results: Results with a measured potency or affinity are listed apart.

How the values were obtained:
Design in all cases: scale not given: direction of the effect not stated beside the values
[1] = molecular target: Protein translocase subunit SecA (Escherichia coli (strain K12)) (UniProt P10408); assay: Assay to Identify E. coli SecA ATPase Inhibitors; format: functional; details: 30 µM
Protein translocase subunit SecA (Escherichia coli (strain K12)), sequence (P10408 whole entry): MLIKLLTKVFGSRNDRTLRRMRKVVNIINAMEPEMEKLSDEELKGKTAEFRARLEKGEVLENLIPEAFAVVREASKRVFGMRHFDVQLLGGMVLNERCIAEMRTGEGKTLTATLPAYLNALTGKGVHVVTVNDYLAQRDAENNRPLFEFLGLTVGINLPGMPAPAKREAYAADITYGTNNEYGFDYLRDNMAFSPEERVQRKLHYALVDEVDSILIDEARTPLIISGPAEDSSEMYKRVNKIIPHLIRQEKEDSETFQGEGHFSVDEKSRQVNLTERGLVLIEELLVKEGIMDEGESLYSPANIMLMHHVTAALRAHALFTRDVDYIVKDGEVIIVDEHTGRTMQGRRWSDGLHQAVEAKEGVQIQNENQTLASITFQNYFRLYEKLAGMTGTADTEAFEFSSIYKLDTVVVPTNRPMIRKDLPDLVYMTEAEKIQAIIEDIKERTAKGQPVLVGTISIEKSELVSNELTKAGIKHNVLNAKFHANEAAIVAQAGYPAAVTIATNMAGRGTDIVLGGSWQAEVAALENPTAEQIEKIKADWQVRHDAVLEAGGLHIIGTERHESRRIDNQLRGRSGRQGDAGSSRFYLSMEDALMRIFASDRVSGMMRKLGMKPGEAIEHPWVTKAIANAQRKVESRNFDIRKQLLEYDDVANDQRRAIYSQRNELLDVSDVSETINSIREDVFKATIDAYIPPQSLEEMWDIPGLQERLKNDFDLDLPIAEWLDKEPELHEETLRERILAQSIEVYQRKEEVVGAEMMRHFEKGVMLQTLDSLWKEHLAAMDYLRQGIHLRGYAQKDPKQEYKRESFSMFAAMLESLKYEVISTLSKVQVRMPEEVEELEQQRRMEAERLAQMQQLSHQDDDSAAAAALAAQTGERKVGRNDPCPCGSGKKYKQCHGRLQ

[2] = molecular target: T1, Ubiquitin-activating enzyme e1, putative (Leishmania donovani (strain BPK282A1)) (UniProt E9BSI1); assay: Leishmania donovani Ubiquitin Activating Enzyme (LdE1); format: functional; details: 30 µM
T1 sequence (whole entry): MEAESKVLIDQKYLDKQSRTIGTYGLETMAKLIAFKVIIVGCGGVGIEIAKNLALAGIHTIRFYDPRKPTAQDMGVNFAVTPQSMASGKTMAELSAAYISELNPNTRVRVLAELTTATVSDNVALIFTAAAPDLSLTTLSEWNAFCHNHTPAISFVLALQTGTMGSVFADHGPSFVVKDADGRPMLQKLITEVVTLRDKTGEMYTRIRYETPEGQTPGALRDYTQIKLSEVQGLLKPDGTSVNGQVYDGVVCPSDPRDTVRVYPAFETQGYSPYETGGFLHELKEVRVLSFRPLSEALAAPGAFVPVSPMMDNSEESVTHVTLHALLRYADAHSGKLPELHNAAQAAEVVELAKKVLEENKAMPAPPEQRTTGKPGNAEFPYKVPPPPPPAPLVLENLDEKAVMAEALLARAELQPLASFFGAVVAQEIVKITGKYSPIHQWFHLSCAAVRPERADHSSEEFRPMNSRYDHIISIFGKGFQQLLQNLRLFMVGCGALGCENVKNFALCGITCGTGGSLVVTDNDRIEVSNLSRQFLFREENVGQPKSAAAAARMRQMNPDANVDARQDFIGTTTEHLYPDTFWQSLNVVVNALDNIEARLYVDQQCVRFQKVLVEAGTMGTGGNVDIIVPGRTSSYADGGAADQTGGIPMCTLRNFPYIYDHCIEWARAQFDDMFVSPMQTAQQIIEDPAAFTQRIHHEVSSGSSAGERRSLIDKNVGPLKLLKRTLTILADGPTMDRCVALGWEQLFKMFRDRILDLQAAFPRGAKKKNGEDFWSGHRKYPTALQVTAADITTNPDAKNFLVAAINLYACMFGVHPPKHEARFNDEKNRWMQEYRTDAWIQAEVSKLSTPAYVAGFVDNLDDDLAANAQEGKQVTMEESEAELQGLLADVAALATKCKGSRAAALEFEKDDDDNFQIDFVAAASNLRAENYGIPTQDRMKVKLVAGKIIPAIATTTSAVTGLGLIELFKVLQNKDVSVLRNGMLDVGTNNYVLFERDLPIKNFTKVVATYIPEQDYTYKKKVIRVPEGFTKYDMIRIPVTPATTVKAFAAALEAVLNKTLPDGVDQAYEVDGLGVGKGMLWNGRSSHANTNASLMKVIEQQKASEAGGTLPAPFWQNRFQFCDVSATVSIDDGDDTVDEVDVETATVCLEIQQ

[3] = molecular target: AMP-activated protein kinase, AMPK (Homo sapiens) (UniProt P54646+O43741+P54619+Q9UGJ0+Q9Y478+Q13131+Q9UGI9); assay: AMP-dependent Kinase enzyme assay. An in vitro enzyme assay that detects ADP turnover that is directly proportional to AMPK activity. This uses naive AMPK that is activated during the assay with MK-8722; format: functional; details: 30 µM
[4] = molecular target: Sialic acid-binding Ig-like lectin 9 (Homo sapiens) (UniProt Q9Y336); assay: Hs-Siglec9 ALPHAscreen SOP 20170721; details: 10 µM
Sialic acid-binding Ig-like lectin 9 (Homo sapiens), sequence (Q9Y336 whole entry): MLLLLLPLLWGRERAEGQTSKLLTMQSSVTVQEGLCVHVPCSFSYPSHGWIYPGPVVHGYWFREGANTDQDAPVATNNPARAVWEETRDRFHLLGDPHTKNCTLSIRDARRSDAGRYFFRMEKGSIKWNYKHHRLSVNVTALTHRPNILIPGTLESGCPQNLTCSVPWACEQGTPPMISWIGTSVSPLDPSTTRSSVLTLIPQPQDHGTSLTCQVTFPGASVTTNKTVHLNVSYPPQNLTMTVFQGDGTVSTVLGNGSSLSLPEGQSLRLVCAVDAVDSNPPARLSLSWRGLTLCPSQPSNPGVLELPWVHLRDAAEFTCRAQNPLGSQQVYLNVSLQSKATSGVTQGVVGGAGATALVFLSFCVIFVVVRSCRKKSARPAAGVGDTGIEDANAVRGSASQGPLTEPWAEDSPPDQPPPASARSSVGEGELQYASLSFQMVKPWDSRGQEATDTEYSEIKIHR

Trypanosoma cruzi = assay: Trypanosoma cruzi phosphomannomutase and mannose-1-phosphate guanylyltransferase assay; format: functional; details: 10 µM
[5] = molecular target: T2, Arginase-2, mitochondrial (Homo sapiens) (UniProt P78540); assay: in vitro enzyme assay to detect the production of urea directly proportional to the activity of Arginase II; format: functional; details: 33.3 µM; also: in the data most compounds retested in dose-response had high values
T2 sequence (whole entry): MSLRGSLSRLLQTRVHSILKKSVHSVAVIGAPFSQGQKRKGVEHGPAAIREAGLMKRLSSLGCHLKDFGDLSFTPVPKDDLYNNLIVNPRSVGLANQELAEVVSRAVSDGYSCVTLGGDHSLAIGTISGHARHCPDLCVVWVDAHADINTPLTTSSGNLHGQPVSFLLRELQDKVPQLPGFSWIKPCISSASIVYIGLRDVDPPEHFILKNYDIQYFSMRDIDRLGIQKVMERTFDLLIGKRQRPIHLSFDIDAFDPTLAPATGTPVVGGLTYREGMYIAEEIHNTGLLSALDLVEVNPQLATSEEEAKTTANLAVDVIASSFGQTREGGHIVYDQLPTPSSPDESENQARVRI

[6] = molecular target: T3, Proteasome subunit beta (Trypanosoma cruzi) (UniProt O96673); assay: Trypanosoma cruzi proteasome chymotrypsin-like activity (TcProtChymo) assay.; also: in the data most compounds retested in dose-response had high values; format: functional; details: 9.37 µM
T3 sequence (whole entry): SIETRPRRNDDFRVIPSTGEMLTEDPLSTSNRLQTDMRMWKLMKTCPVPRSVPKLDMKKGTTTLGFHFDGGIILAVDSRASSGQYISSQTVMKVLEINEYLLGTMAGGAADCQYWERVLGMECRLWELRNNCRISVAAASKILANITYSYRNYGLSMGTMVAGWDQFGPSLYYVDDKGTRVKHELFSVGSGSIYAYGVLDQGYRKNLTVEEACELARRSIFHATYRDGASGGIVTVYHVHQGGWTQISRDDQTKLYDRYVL

Homo sapiens = organism: Homo sapiens; assay: To identify inhibition of the IFN signalling (Jak-Stat) pathway via expression of an eGFP reporter gene under the control of an IFN-stimulated response element (ISRE) containing MxA promoter.; format: functional; details: 30 µM
[7] = molecular target: T4, Tyrosyl-tRNA synthetase, putative (Trypanosoma cruzi (strain CL Brener)) (UniProt Q4DSP6); assay: Trypanosoma cruzi tyrosyl tRNA synthetase (TcYRS) _High Tyrosine SOP; format: functional; details: 30 µM; also: in the data most compounds retested in dose-response had high values
T4 sequence (whole entry): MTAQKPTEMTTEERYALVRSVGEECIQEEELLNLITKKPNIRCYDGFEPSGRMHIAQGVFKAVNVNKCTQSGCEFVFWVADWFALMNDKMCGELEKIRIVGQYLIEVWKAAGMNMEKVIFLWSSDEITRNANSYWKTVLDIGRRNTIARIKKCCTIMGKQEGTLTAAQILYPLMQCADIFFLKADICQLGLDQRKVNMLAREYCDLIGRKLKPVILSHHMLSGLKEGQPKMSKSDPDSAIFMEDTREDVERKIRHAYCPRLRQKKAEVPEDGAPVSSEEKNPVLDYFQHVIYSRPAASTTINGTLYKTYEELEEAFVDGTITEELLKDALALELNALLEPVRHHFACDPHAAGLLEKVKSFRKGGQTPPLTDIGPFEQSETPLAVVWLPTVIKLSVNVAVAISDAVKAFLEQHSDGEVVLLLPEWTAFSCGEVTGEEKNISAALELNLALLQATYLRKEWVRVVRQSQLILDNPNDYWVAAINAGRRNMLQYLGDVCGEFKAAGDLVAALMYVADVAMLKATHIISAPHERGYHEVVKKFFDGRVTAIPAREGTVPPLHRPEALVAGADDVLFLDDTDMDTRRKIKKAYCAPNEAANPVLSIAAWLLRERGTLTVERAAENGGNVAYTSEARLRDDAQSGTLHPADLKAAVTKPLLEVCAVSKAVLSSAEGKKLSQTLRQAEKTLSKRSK

[8] = molecular target: T4, Tyrosyl-tRNA synthetase, putative (Trypanosoma cruzi (strain CL Brener)); assay: Trypanosoma cruzi tyrosyl tRNA synthetase (TcYRS) SOP; format: functional; details: 30 µM
[9] = molecular target: Chromo domain-containing protein 1 (Saccharomyces cerevisiae (strain ATCC 204508 / S288c) (Baker's yeast)) (UniProt P32657); assay: ScCHD-1 Enzyme Inhibition Assay; format: functional; details: 30 µM; also: in the data most compounds retested in dose-response had high values
Chromo domain-containing protein 1 (Saccharomyces cerevisiae (strain ATCC 204508 / S288c) (Baker's yeast)), sequence (P32657 whole entry, the tested form may be a part): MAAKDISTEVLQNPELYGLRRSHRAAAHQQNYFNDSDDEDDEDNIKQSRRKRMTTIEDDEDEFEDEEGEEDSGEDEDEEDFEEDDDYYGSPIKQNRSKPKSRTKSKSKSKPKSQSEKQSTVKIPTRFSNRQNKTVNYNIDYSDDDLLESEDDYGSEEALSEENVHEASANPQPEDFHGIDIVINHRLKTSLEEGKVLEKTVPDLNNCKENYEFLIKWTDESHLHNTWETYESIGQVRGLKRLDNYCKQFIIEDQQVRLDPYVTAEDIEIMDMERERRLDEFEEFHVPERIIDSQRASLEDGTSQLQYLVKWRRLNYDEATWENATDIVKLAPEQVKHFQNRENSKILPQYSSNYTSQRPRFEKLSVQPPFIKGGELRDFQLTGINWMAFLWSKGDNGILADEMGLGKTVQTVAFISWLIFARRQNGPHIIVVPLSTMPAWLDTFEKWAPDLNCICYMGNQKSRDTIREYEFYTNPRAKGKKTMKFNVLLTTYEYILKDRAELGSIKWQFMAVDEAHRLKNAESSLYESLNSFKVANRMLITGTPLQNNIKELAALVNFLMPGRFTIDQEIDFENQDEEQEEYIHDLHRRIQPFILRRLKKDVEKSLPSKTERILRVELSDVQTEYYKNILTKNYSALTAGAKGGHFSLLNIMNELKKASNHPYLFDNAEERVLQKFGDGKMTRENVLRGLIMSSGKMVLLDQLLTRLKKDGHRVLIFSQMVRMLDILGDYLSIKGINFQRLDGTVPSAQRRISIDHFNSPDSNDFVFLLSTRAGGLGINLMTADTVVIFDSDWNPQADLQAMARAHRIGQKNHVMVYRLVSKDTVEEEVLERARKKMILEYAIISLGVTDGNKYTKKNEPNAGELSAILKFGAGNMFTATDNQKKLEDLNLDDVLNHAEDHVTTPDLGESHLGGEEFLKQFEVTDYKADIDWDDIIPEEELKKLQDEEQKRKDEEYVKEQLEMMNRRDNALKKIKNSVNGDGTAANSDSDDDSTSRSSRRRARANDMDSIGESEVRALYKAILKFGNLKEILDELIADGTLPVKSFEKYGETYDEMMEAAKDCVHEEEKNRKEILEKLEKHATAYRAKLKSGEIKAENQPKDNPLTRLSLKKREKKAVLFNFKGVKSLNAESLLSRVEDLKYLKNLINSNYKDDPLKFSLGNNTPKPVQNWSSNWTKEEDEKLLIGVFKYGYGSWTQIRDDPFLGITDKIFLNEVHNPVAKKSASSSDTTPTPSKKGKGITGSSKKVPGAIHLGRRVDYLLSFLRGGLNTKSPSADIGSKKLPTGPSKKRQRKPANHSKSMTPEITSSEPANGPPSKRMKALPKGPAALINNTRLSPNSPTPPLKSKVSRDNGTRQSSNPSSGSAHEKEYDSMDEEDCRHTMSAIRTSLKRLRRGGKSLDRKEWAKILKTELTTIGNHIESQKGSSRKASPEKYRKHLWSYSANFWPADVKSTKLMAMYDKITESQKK

Row | SMILES | Percent Effect [1] [%] | Percent Effect [2] [%] | Percent Effect [3] [%] | Percent Effect [4] [%] | Percent Effect (Trypanosoma cruzi) [%] | Percent Effect [5] [%] | Percent Effect [6] [%] | Percent Effect (Homo sapiens) [%] | Percent Effect [7] [%] | Percent Effect [8] [%] | Percent Effect [9] [%]
1 | Cn1cc2c(n1)C(COCC1CC1)CN(Cc1ccccn1)C2 (stereo unspecified) | -6.24 | -2.7 | 0.433 | -2.97 | 4.2 | -0.319 | 9.22 | 9.46 | 6.49 | 10.3 | 4.91
2 | COc1ccc(NC(C)C(=O)NCCc2cccs2)cc1F (stereo unspecified) | -7.72 | -2.74 | -49.8 | 6.34 | -3.92 | 0 | 15.3 | 14.2 | -1.07 | -5 | -3.93
3 | CN(Cc1ccccc1)CC1(O)CCCN(CC(C)(C)C)C1=O (stereo unspecified) | -2.06 | 6.94 | -11.8 | 18.9 | 5.15 | -1.77 | 1.4 | -1.36 | 3.16 | 0 | -0.279
4 | c1coc(CN2CCCC3(COCCN(Cc4c[nH]nn4)C3)C2)c1 (stereo unspecified) | -3.44 | 8 | 2.62 | 8.5 | -0.193 | -23.1 | 10.9 | -4.99 | 7.29 | 10 | -7.03
5 | CC(c1cccnc1)N(C)Cc1csc(-c2ccccn2)n1 (stereo unspecified) | -7.3 | 5.48 | -12.1 | 19.7 | 6.66 | 3.64 | 5.86 | 8.26 | 5.38 | 15 | 92.8
6 | CCOC(=O)c1sc2ccsc2c1CN | -2.04 | -5.41 | -6.96 | -0.173 | -5.29 | 3.88 | -7.36 | 20.9 | 0 | -1.22 | 5.83
7 | COCCN1C[C@@H]2CN(Cc3ccsc3)CCC[C@]2(C(=O)O)C1 | 0.995 | 10.4 | 4.76 | -2.5 | -5.23 | 11 | 16.5 | 13.1 | 4.23 | 14.1 | -4.97
8 | O=C(c1cccn1Cc1cccs1)N1CCN(C2CC2)CC1 | -4.51 | 0 | 3.71 | 11 | 8.05 | 0 | 11.3 | -0.305 | 6.8 | 14.6 | -8.6
9 | O=C(CCC(=O)N1CCCC1c1cccs1)N1CCc2sccc2C1 (stereo unspecified) | 1.64 | -8.11 | -5.22 | 4.27 | 5 | -1.6 | 3.42 | 19.6 | 3.45 | 3.7 | -5.21
10 | O=C(c1ccc(Cl)cc1)N1CCCn2nnc(Cn3cccn3)c2C1 | -2.51 | 16.2 | 3.45 | 15.3 | 4.2 | 8.19 | 16.6 | 8.78 | 5.38 | 16.1 | -7.62
11 | Cc1ccc(NC(=O)NC(C)C(=O)N2CCS(=O)(=O)CC2)cc1 (stereo unspecified) | -3.85 | 5.41 | 2.74 | 5.55 | -1.74 | -11.9 | 12.4 | 11.4 | -0.529 | 12.2 | -2.08
